Test results taken from PubChem BioAssay (NCI).
Compounds without any hit were thinned out: in the full panel of roughly 79,000, 15% have a hit. Activity calls are given as the source filed them. No stated cut-off is given here; in the data, active means growth inhibition above about 70%; inactive means the rest.

Legend:
[1] = NCI Yeast Anticancer Drug Screen. Data for the rad50 strain (AID 155);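 further: 0% = growth of vehicle-only cultures of the same strain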; details: S. cerevisiae rad50 strain growth inhibition; at 50.0 µM; stronger effect = higher value
How it was run: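 Genetically altered yeast (DNA repair pathway); compound treatment; growth inhibition vs vehicle ctrl.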

[2] = NCI Yeast Anticancer Drug Screen. Data for the mec2-1 strain (AID 157); details: S. cerevisiae mec2-1 strain, at 50.0 µM, stronger effect = higher value
How it was run: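 Readout is yeast growth inhibition, normalised to vehicle-treated controls, in the mec2-1 strain exposed to compound.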

[3] = NCI Yeast Anticancer Drug Screen. Data for the sgs1 mgt1 strain (AID 161);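 further: 0% = growth of cultures given vehicle only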; details: S. cerevisiae sgs1 mgt1 strain, at 50.0 µM, stronger effect = higher value
How it was run: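 This yeast growth screen uses a strain with defined DNA-repair lesions; compound-treated growth is compared with vehicle-treated growth.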

[4] = NCI Yeast Anticancer Drug Screen. Data for the cln2 rad14 strain (AID 165);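 further: 0% = growth equal to vehicle treated cultures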; details: S. cerevisiae cln2 rad14 strain, at 50.0 µM, stronger effect = higher value
How it was run: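 Relative to vehicle controls, growth inhibition of compound-treated cln2 rad14 yeast was recorded.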

[5] = NCI Yeast Anticancer Drug Screen. Data for the bub3 strain (AID 167); details: S. cerevisiae bub3 mutant strain, at 50.0 µM, stronger effect = higher value
How it was run: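 Yeast carrying a defined mutation is treated with each compound, and growth is compared with that of vehicle-exposed cells to give inhibition.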

[6] = NCI Yeast Anticancer Drug Screen. Data for the mlh1 rad18 strain (AID 175); details: S. cerevisiae mlh1 rad18 strain growth inhibition; at 50.0 µM; stronger effect = higher value
How it was run: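 Test agents were incubated with a yeast strain of defined genotype (DNA damage repair defect). Inhibition of growth was derived by comparison with vehicle-exposed cultures.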

Measured: growth inhibition

O=P(Nc1ccccc1)(Oc1ccccc1)N(CCCl)CCCl (stereo unspecified)
inactive: [1] 29.4% | [2] -10% | [3] 1.2% | [4] 24.2% | [5] 7.7% | [6] 20.6%

CCC[CH2][Sn]([Cl])([Cl])[CH2]CCC.c1ccncc1
active: [1] 95.5% | [2] 97.5% | [3] 98.2% | [4] 98.3% | [5] 98.2% | [6] 98%

O=[N+]([O-])c1ccc(SC2CCCCCCC2Br)c([N+](=O)[O-])c1 (stereo unspecified)
inactive: [1] -16.9% | [2] -13.5% | [3] -0.5% | [4] -33.6% | [5] 8.95% | [6] -18.4%

CN1C(=O)c2ccccc2NC(=O)C12OC2c1ccccc1 (stereo unspecified)
inactive: [1] -0.1% | [2] 18% | [3] 11.3% | [4] 10.2% | [5] 18.2% | [6] 8.15%

CCCCN1C(=O)CC(=O)N(c2ccccc2)C1=O
inactive: [1] -8.55% | [2] -28% | [3] -3.8% | [4] 14.3% | [5] -14.4% | [6] -4.35%

O/N=C(/C(=N/O)c1ccccc1)c1ccccc1.O/N=C(/C(=N/O)c1ccccc1)c1ccccc1.[Ni]
inactive: [1] -10.2% | [2] -6.5% | [3] 5.05% | [4] -21.8% | [5] 2.15% | [6] -14.8%

COc1cc(CC(N)c2ccccc2)ccc1O (stereo unspecified)
inactive: [1] -7.65% | [2] 2.45% | [3] 11.8% | [4] -20.8% | [5] 2.1% | [6] -18.8%

O=C(O)C1CCCN1[N+](=O)[O-] (stereo unspecified)
inactive: [1] -21.7% | [2] -5.95% | [3] -5.15% | [4] -12.9% | [5] -5.55% | [6] -8.15%

c1c2c(cc3c1OCO3)-c1cc3ccc4c(c3c[n+]1CC2)OCO4
inactive: [1] 9.2% | [2] -9.1% | [3] 0.35% | [4] 4.9% | [5] -48.5% | [6] -52.5%

CC(C)CCC1C(=O)NC(=O)NC1=O
inactive: [1] -0.2% | [2] -6.15% | [3] -15.4% | [4] 8.1% | [5] -4.05% | [6] -1.15%

C[Si]1(C)CCCC2(C1)C(=O)NC(=O)NC2=O
inactive: [1] -31.6% | [2] -17.3% | [3] -9% | [4] -1.75% | [5] -4.2% | [6] -41.5%

COC(=O)C1(F)C(=O)NC(=O)NC1O (stereo unspecified)
inactive: [1] -4.6% | [2] -2.75% | [3] 3.5% | [4] 14.7% | [5] 0.85% | [6] 2.25%

Cc1cc([N+](=O)[O-])c(N)c([N+](=O)[O-])c1
inactive: [1] -1.55% | [2] -11.1% | [3] -9.8% | [4] 3.6% | [5] -10.8% | [6] -4.75%

CNC(C)Cc1ccccc1OC (stereo unspecified)
inactive: [1] -10.8% | [2] -12.4% | [3] -1.2% | [4] 2.65% | [5] -4.55% | [6] 11.4%

COc1cc(C(O)CN)cc(OC)c1OC (stereo unspecified)
inactive: [1] -12.9% | [2] 2.2% | [3] -6.55% | [4] -7.35% | [5] -3.35% | [6] -6.8%

O=C1c2ccccc2C(=O)N1N1CC1c1ccccc1 (stereo unspecified)
inactive: [1] -8.2% | [2] -36.1% | [3] 8.1% | [4] 18.2% | [5] 6.5% | [6] -1%

CCNCCc1ccc(N)cc1
inactive: [1] 5.05% | [2] -2.95% | [3] 0.8% | [4] -6.75% | [5] 1.85% | [6] -2.65%

O=S(=O)(N=S(CCCl)CCCl)c1ccccc1
inactive: [1] 8.3% | [2] 11.3% | [3] 24.3% | [4] -7.95% | [5] 21.4% | [6] 21.4%

CC[CH2][Sn]([Br])([CH2]CC(=O)OC)[CH2]CC(=O)OC
inactive: [1] 16.5% | [2] 4.2% | [3] 50.1% | [4] -19.9% | [5] 9.85% | [6] 12.1%

CN1C(=O)C[N+]([O-])=C(c2ccccc2)c2cc(Cl)ccc21
inactive: [1] 2.45% | [2] 0.9% | [3] -10.1% | [4] 18.6% | [5] -5.15% | [6] -13.7%

O=N[O-].O=N[O-].[Co].[NH-]CC[N-]CCO.[NH-]CC[N-]CCO
inactive: [1] 37.6% | [2] -0.7% | [3] 17.1% | [4] 14.9% | [5] 5.7% | [6] 7.55%

[Cl][Sn]1([Cl])[CH2]CC[CH2][Sn]([Cl])([Cl])[CH2]CC[CH2]1
inactive: [1] 3.4% | [2] 34% | [3] -13.1% | [4] 39.4% | [5] -5.4% | [6] 27.4%

CC1(C)CN1C1=C(F)C(=O)C(N2CC2(C)C)=C(F)C1=O
active: [6] 74.3%
inactive: [1] 36.5% | [2] 68.2% | [3] 50.5% | [4] 8.45% | [5] 47.3%

C[CH2][Sn]([I])([CH2]C)[CH2]C
active: [1] 96% | [2] 98% | [3] 97.1% | [4] 98.3% | [5] 98.1% | [6] 98.5%

CCCCOCN(CCc1ccccc1)COCCCC
inactive: [1] 15.7% | [2] 5.8% | [3] 24.2% | [4] 19.2% | [5] 10.2% | [6] 25.6%

CC1C(C)(C)P(=O)(Oc2cccc3cccnc23)C1(C)C (stereo unspecified)
active: [1] 83.3% | [3] 84.5% | [5] 99%
inactive: [2] 64.7% | [4] 64.6% | [6] 57.2%

[Cl][Pt]([Cl])[Cl].[NH-]C1CN2CCC1CC2 (stereo unspecified)
inactive: [1] 19.9% | [2] 19.4% | [3] -13.8% | [4] 22.4% | [5] 2.2% | [6] -7.55%

CS(=O)(=O)c1ccc(COP(N)(=O)N(CCCl)CCCl)cc1 (stereo unspecified)
inactive: [1] 17.1% | [2] -8.05% | [3] -0.95% | [4] 11.3% | [5] -4.2% | [6] 17.7%

COc1cc(OC)c(SC)cc1CC(C)N (stereo unspecified)
inactive: [1] -19.2% | [2] -0.95% | [3] -3.2% | [4] -16.1% | [5] 21.3% | [6] -3.05%

O=C(/C=C/c1ccccc1)CCC1C(=O)NC(=S)NC1=O
inactive: [1] -4.05% | [2] 3.35% | [3] 27.2% | [4] 0.4% | [5] -17.1% | [6] -34.5%

NNc1nncn1N
inactive: [1] -5.25% | [2] -10.9% | [3] -23.4% | [4] 51.3% | [5] -17.5% | [6] -6.25%

O=C(O)CCCC(=O)CCCC(=O)O
inactive: [1] 0.3% | [2] 4.35% | [3] 22.9% | [4] 7.45% | [5] 24.6% | [6] 21.4%

CN(C)C(=O)Sc1cc(Cl)c(S(=O)(=O)F)cc1Cl
inactive: [1] 9.45% | [2] 6.8% | [3] 10.7% | [4] 8.9% | [5] 3.35% | [6] 14.9%

O=C(CCl)Oc1ccccc1
inactive: [1] -47.1% | [2] -33.5% | [3] -27.1% | [4] -10.8% | [5] -59.5% | [6] -28.1%

NC1(C(=O)O)CCCC1
inactive: [1] -21.1% | [2] -21.9% | [3] -15.2% | [4] -63.8% | [5] -1.5% | [6] -28.1%

NNC(N)=O
inactive: [1] 1.3% | [2] 23.1% | [3] -38.9% | [4] -18.3% | [5] -13.2% | [6] -14.8%

Cn1cnc([N+](=O)[O-])c1C(=O)O (tested in a mixture with another compound)
inactive: [1] -18.2% | [2] -3.55% | [3] -6.65% | [4] -18.4% | [5] 27.3% | [6] -1%

CCCN(C)C(C)(C)C(=O)c1ccccc1
inactive: [1] 8.8% | [2] -3.95% | [3] -20.2% | [4] -10.2% | [5] -18.9% | [6] -8.1%

O=C(CCSCCC(=O)N/N=C/c1ccc(N(CCCl)CCCl)cc1)N/N=C\c1ccc(N(CCCl)CCCl)cc1
inactive: [1] 7% | [2] 3.85% | [3] 9.35% | [4] -6.4% | [5] -9.45% | [6] 16.6%

CCC(/C=N/N=C(N)N)=N\N=C(N)N
inactive: [1] 8.4% | [2] -2.6% | [3] -0.75% | [4] -18.4% | [5] 19.9% | [6] -10.3%

NNC(=O)CCC(N)C(=O)O (stereo unspecified)
inactive: [1] -20.3% | [2] -18.4% | [3] -35.3% | [4] -11.8% | [5] -17.4% | [6] -49%
